An excerpt weighted towards active compounds, which were near 19% of everything screened.
TDP1 cell noCPT = qHTS for Inhibitors of human tyrosyl-DNA phosphodiesterase 1 (TDP1): qHTS in cells in absence of CPT | DT40 Tdp1-/- hTDP1 cells, no CPT, ATP luminescence, 48 h | Potency, µM (top dose mostly 46.2 µM), hits mostly inhibitors | hit rate 15% among 420,000 | AID 686978, 2013; further: nearly all actives have a fitted effect of over 55% in size
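Luminescent ATP content (CellTiter-Glo) served as the growth readout. Knockout chicken DT40 cells expressing human TDP1 were exposed to compounds without camptothecin for a minimum 48 hr at 37 °C.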
TGFb inhibitor = TGF-b pathway inhibition; Potency, µM (titrated, usually from 46.1 µM), actives largely listed as inhibitors; HepG2 CAGA-GFP TGF-b/SMAD3 reporter, GFP fluorescence, 18 h; TGF-beta stimulated, 500 pg/mL final; AID 588855; hit rate 1.2% among 410,000; further: nearly all actives have a fitted effect of over 65% in size
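Smad-responsive CAGA-GFP expression was quantified in HEPG2 cells exposed to compounds and 500 pg/mL final TGF-beta for 18 h at 37 degrees C; unstimulated wells defined full inhibition.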
DT40 TDP1 CPT = DT40-hTDP1 cell growth loss with CPT; chicken DT40 Tdp1-/-;hTDP1 cells + 20 nM CPT, ATP luminescence, 48 h; Potency, µM (series often up to 46.2 µM), actives largely listed as inhibitors; hit rate 12% among 420,000; further: nearly all actives have a fitted effect of over 55% in size
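Chicken DT40 Tdp1-/- cells stably complemented with human TDP1 were seeded at 400 cells/well in medium containing 20 nM camptothecin, exposed to pin-transferred compounds, and grown at 37 °C for at least 48 hr. Viability was read as ATP luminescence.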
HepG2 tox = counter-screen for TGF-b inhibitors: cytotoxicity in HepG2 cells; Potency, µM (series often up to 46.1 µM), actives largely listed as cytotoxic; AID 588856; HepG2 CAGA-GFP viability, ATP luminescence, 18 h; hit rate 0.76% among 410,000
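HepG2 CAGA-GFP cells (1000/well, DMEM with 1% FBS) received compound, then TGF-beta at 500 pg/mL final, and were incubated 18 hours at 37 degrees C. Viability was read by CellTiter-Glo luminescence. Media-only wells were set as complete cell-killing and DMSO as no toxicity.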
TDP1 block = inhibitors of human tyrosyl-DNA phosphodiesterase TDP1 | hit rate 0.28% among 350,000 | Potency, µM (top dose mostly 130 µM), hits mostly inhibitors | Q9NUW8 | recombinant TDP1, AlphaScreen DNA substrate cleavage | AID 485290; further: nearly all actives have a fitted effect of over 40% in size
Target sequence (Q9NUW8 whole entry, looked up): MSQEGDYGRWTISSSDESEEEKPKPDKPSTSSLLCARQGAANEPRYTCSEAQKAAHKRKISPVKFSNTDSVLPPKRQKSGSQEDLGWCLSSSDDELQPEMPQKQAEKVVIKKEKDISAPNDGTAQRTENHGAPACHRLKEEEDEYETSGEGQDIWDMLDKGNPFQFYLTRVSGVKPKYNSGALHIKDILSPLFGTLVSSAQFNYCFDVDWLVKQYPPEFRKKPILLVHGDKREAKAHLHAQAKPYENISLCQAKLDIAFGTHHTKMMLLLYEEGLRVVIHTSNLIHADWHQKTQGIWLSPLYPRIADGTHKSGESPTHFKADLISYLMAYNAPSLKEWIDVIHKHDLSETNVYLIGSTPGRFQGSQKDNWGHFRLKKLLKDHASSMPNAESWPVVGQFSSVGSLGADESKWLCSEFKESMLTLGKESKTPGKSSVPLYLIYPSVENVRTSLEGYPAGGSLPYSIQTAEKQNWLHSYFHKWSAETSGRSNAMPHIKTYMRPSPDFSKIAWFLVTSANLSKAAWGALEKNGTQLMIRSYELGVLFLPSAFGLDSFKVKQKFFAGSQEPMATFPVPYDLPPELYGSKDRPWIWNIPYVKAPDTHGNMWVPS
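Steps: enzyme plus compound, 15 min RT; add biotin/phosphotyrosine-FITC oligonucleotide (15 nM final), react 5 min; add donor/acceptor beads (10 ug/ml final), 10 min; read AlphaScreen. Tdp1 at 1 nM final.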
IL1B secr inh = inflammasome signaling inhibition, IL-1 beta readout; AID 743279; THP-1 LPS/ATP IL-1B secretion, AlphaLISA, 16 h; stronger effect = lower value; hit rate 4.7% among 360,000; activity change, % at 57.5 µM; in the data active means activity change below about -50%; inconclusive means mostly about -30% to -49%
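THP-1 cells pretreated 1 hr with compounds (up to 57.5 uM final), then stimulated with LPS (250 ng/mL final) plus ATP (1.25 mM final); secreted IL-1B measured by AlphaLISA after 16 hr, decreased signal indicating inhibition.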
Numbers stand for hits; n = inactive; u = inconclusive; x = no result shown; [ ] = dose if it differs, or a comment. Unless noted, the call rests on the fitted dose curve; in most records, active means well fitted curve in the direction sought with a large enough effect; inconclusive means small, poorly fitted or top-dose-only effect, or another doubt; inactive means no such curve, though single readings can be large; an effect the other way counts as inactive or inconclusive.

SMILES	TDP1 cell noCPT	TGFb inhibitor	DT40 TDP1 CPT	HepG2 tox	TDP1 block	IL1B secr inh
COc1cc(OC)c(OC)cc1/C=C1\CC(C)C/C(=C\c2cc(OC)c(OC)cc2OC)C1=O (stereo not drawn)	18µM	u	18µM	11µM	x	-84
NC(=S)NN=C1C=CCCC1	4.61µM	n	2.91µM	n	x	n
Fc1ccc2[nH]c(-c3cccs3)cc2c1	n	n	n	n	n	x
CC(=O)NCCC(=O)Nc1nc2ccc(Oc3ccccc3)cc2s1	u	n	n	n	n	n
Cc1ccc(-n2c(SCC(=O)N/N=C/c3ccccc3C(=O)O)nnc2-c2ccccc2)cc1	n	n	n	n	n	n
O=C(NCc1ccccc1)C1CCCN(S(=O)(=O)c2ccc(Br)cc2)C1 (stereo not drawn)	u	n	u	n	n	n
CCN(CC)S(=O)(=O)c1cc(-c2nnc(-c3ccc(Br)cc3)o2)ccc1Br	9.2µM	n	14.6µM	n	n	u
COc1cc(NC(=O)c2cc(C)on2)cc(C(=O)Nc2cccc(C(F)(F)F)c2)c1	u	u	u	n	n	n
CC(=O)OCC(=O)N1N=C(c2ccc3ccccc3c2)CC1c1ccccc1 (stereo not drawn)	n	n	n	n	n	n
CC(C)C[C@H]1CN=C(Nc2ccccc2)N1CCCC1CCCCC1	18µM	n	u	n	x	-63
COC(=O)Cc1[nH]nc2c1C(c1cc(OC)c(OC)c(OC)c1)C(C#N)=C(N)O2 (stereo not drawn)	n	u	n	n	n	n
COc1ccc(C(=O)NC2CCCc3c2cnn3-c2ccc(C)c(C)c2)c(OC)c1OC (stereo not drawn)	u	n	u	n	n	n
CCNC(=O)/C(C#N)=C/c1c(N2CCN(c3ccccc3)CC2)nc2ccccn2c1=O	u	n	u	n	x	n
CCCN1CNc2c(c(=O)[nH]c(=S)n2CCc2cccc(C)c2C)C1	12.6µM	x	u	x	n	x
CCOC(=O)c1ccccc1NC(=O)N(C)CCc1c(C)nn(CC)c1C	16µM	n	21µM	n	n	x
COc1ccc(CCNC(=O)CCn2c(=O)c3ccccc3n(Cc3ccccc3F)c2=O)cc1OC	11.6µM	n	14.6µM	n	n	x
Cc1ccc(-c2nc3c4ccccc4ccn3c2Cc2cccc(Cl)c2)cc1	u	x	u	x	x	n
O=C(OCC#CCSc1nnc(-c2cccc3ccccc23)o1)c1ccc(F)c(F)c1	x	x	x	x	n	x
CCCNC(=O)c1ccc(COc2ccc(CCC)cc2OC)o1	15µM	n	u	n	x	u
O=C(NCc1cccs1)C(=O)NCC(c1ccco1)N1CCN(c2ccccc2F)CC1 (stereo not drawn)	u	n	23µM	n	n	n
CC1=C(C(=O)OCc2ccccc2)C(c2ccc(C3CCCCC3)cc2)NC(=O)N1CCCCCC(=O)O (stereo not drawn)	x	x	x	x	n	x
CCOC(=O)c1sc(NC(=O)c2nc3ncccn3n2)c(C(=O)OC(C)C)c1C	n	n	n	n	n	x
COc1ccc(-c2cc(C(=O)Nc3c(C)nn(Cc4ccc(F)cc4)c3C)no2)cc1OC	u	n	u	n	n	x
O=[N+]([O-])c1ccc(Sc2ccncn2)c([N+](=O)[O-])c1	0.65µM	11µM	1µM	10µM	x	-80
CCc1cccc(-n2c(=O)c3cccnc3n2CC(=O)NCc2ccccc2)c1	u	u	u	n	n	x
SMILES	TDP1 cell noCPT	TGFb inhibitor	DT40 TDP1 CPT	HepG2 tox	TDP1 block	IL1B secr inh
Nc1ccccc1SC1CC(=O)N(c2ccc3c(c2)OCCO3)C1=O (stereo not drawn)	u	n	n	n	x	n
Cc1ccc(S(=O)(=O)c2c(N)n(CCC(C)C)c3nc4ccccc4nc23)cc1	u	u	u	n	n	-62.6
Cc1ccc(N2C(=O)C3C4C=CC(CNC(=S)Nc5ccc(Cl)cc5)(O4)C3C2=O)cc1 (stereo not drawn)	23.1µM	n	u	n	n	n
O=c1[nH][nH]c(-c2ccccc2O)c1C(C[N+](=O)[O-])c1cccc(Cl)c1 (stereo not drawn)	u	n	u	n	n	n
Cc1ccc(C(CNS(=O)(=O)c2ccc(F)cc2C)N2CCN(C)CC2)cc1 (stereo not drawn)	u	n	18µM	n	x	n
CCCS(=O)(=O)NCCc1csc2nc(-c3ccc(C)cc3)nn12	23µM	n	u	n	n	x
CC1CN(c2ccc(Oc3ccccc3)cc2)c2nc3c(c(=O)[nH]c(=O)n3C)n2C1 (stereo not drawn)	26µM	n	18µM	n	n	n
COc1cc(OC)cc(C(=O)NNC(=S)NC(=O)c2cccnc2)c1	3.66µM	n	u	n	n	n
COc1ccc(OCC(=O)Nc2ccc(N3CCN(C(=O)c4ccccc4)CC3)c(Cl)c2)cc1	12µM	n	u	n	n	n
N=c1ccn2c(n1)O[C@H]1[C@@H](CO)[C@H](O)O[C@H]12	0.0058µM	n	0.0366µM	n	x	n
COc1ccc(OC)c(C(C(=O)NC2CCCCC2)N(C(=O)c2snc(C(N)=O)c2N)c2ccccc2OC)c1 (stereo not drawn)	u	n	u	n	x	n
CCc1nc2c(c(=O)[nH]1)C1(CCCC1)Cc1ccccc1-2	n	n	n	n	n	n
C=CCn1c(SCC(=O)Nc2cc(C)on2)nc2sc3c(c2c1=O)CCCC3	9.2µM	n	23.1µM	n	n	n
Cc1ccc(C(=O)N/N=C(/CC(=O)c2cccs2)C(F)(F)F)cc1	9.2µM	u	7.31µM	n	n	n
CCc1cccc(NC(=O)Cn2c(=O)n(CCc3ccc(OC)c(OC)c3)c(=O)c3ccccc32)c1	n	n	n	n	n	x
Cc1cccc(N2CCN(C(=O)C3CCCN(S(=O)(=O)c4cccc5nsnc45)C3)CC2)c1C (stereo not drawn)	18µM	n	n	n	n	x
CC1CCc2nc(NC(=O)CN3CCN(c4ccccc4)CC3)sc2C1 (stereo not drawn)	21µM	n	u	n	n	n
COc1ccccc1N1CCN(CC(O)COCc2cccs2)CC1 (stereo not drawn)	n	n	n	n	n	n
CCc1ccc(N2CC(C)Cn3c2nc2c3c(=O)n(CC(=O)O)c(=O)n2C)cc1 (stereo not drawn)	n	n	n	n	n	x
O=C(N/N=C/c1ccco1)c1cc(-c2ccncc2)nc2ccccc12	7.31µM	n	7.31µM	n	n	n
O=C(CCCN1CCOCC1)c1ccc2c(c1)OCCO2	n	n	n	n	n	n
NCCCCNS(=O)(=O)c1ccc2c(Cl)cccc2c1	12µM	x	12µM	x	n	x
